# Data published in PubChem BioAssay (NCI).
# About 83,000 compounds went through this panel and 20% of them were active in at least one assay; those are over-represented in the sample as a whole.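 Percent growth is the endpoint: 0 to 100 indicates growth inhibition (40 means 60% inhibition), 0 means no net growth, and negative values indicate cell death.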 Unmarked numbers belong to inactive results. Activity calls are given as the source filed them. The calls were made as follows: active = growth percent below 10; inactive = the rest.
# Legend:
# Assay in all cases: NCI-60 one-dose screen, 48 h (100 = growth as untreated, 0 = no growth, -100 = all killed)
# Conditions in all cases: 10 µM
# SK-MEL-2 melanoma = tested on: SK-MEL-2 melanoma
# EKVX NSCLC = tested on: EKVX NSCLC
# SN12C renal = tested on: SN12C renal
# UO-31 renal = tested on: UO-31 renal
# TK-10 renal = tested on: TK-10 renal
# ACHN renal = tested on: ACHN renal
# CAKI-1 renal = tested on: CAKI-1 renal
# A498 renal = tested on: A498 renal
# CCRF-CEM leukemia = tested on: CCRF-CEM leukemia
# MOLT-4 leukemia = tested on: MOLT-4 leukemia
SMILES,growth (SK-MEL-2 melanoma),growth (EKVX NSCLC),growth (SN12C renal),growth (UO-31 renal),growth (TK-10 renal),growth (ACHN renal),growth (CAKI-1 renal),growth (A498 renal),growth (CCRF-CEM leukemia),growth (MOLT-4 leukemia)
O=C1NC(=NC23CC4CC(CC(C4)C2)C3)N/C1=C\c1ccc2ncsc2c1,-23.3% (active),-0.13% (active),8.93% (active),2.14% (active),17.8%,3.03% (active),5.17% (active),-11.3% (active),9.69% (active),-5.73% (active)
O=C1Nc2cc(-c3ccc(NC(=O)c4cccs4)cc3)ccc2/C1=C/c1ccc[nH]1,83.5%,55.2%,65.3%,82.1%,112%,82%,89.7%,151%,41.8%,37.4%
N#Cc1ccc(NC(=O)CSc2ccc(-c3ccc(Br)cc3)nn2)cc1,57.9%,72.4%,73.5%,54.6%,103%,64.5%,67.2%,89.4%,57.9%,42.6%
CN1CCN(Cc2ccc(NC(=O)c3cncc(C#Cc4cnc5ccc(N[C@@H]6CCOC6)nn45)c3)cc2C(F)(F)F)CC1,-94.3% (active),-99.6% (active),-98.6% (active),-98.6% (active),-82.2% (active),-100% (active),-98.1% (active),-97.6% (active),-4.84% (active),-19% (active)
Oc1ccc(/C=C2\CCCc3cc4ccc(O)cc4[o+]c32)c(O)c1,37.2%,65.9%,26.5%,51.9%,92.3%,29.3%,40.2%,130%,39%,28.5%
COc1ccc([C@H]2C(C(=O)c3ccc(Cl)cc3)C3(N[C@@H]2c2ccccc2)C(=O)Nc2ccc(Br)cc23)cc1 (stereo not given in full),-64.5% (active),6.66% (active),-81.3% (active),0.589% (active),9.79% (active),0.391% (active),2.8% (active),-7.09% (active),13.9%,12.1%
O=C(CSc1nnc(-c2c[nH]c3ccccc23)n1-c1ccccc1)c1ccc(Cl)cc1,33.7%,25.6%,64.6%,54.8%,84%,57.5%,64.5%,57.3%,92.7%,104%
COc1ccccc1[C@H]1C(C(=O)c2ccc(Cl)cc2)C2(N[C@@H]1c1ccccc1)C(=O)Nc1ccc(Cl)cc12 (stereo not given in full),-76.2% (active),8.9% (active),-66.3% (active),6.99% (active),31.4%,3.8% (active),8.2% (active),13.1%,5.19% (active),-21.1% (active)
O=c1oc2ccc(-c3ccc(F)cc3F)cc2c(=O)n1-c1ccc(F)cc1,-61.5% (active),4.34% (active),-13.3% (active),-3.9% (active),20.5%,-12.7% (active),-24.1% (active),-17.2% (active),1.33% (active),-32.1% (active)
O=C(CSc1nnc(-c2c[nH]c3ccccc23)n1-c1ccccc1)c1ccccc1,91.9%,68.4%,44.7%,55.5%,72%,60.5%,53.2%,106%,91.4%,90.6%
CN1C(=O)N(C)C2SC(N/N=C/C=C/c3ccccc3)=NC21 (stereo not given),81.9%,86.6%,85.6%,58.4%,99.6%,92.7%,83.6%,81.5%,47.5%,46.7%
